Results on 40 compounds are retold here after PubChem BioAssay (NCI).

The panel holds about 83,000 compounds, 20% with a hit somewhere; the sample as a whole holds those more often.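 The test compound was applied at a single concentration to cells in 96-well plates for 48 hours, and percent growth was recorded.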 Unmarked numbers belong to inactive results. The source made the active and inactive calls. How the source made its calls: active means growth percent below 10; inactive means the rest.

This assay has as its system HL-60(TB) leukemia. As to the kind of experiment: NCI-60 one-dose screen, 48 h (100 = growth as untreated, 0 = no growth, -100 = all killed). The settings on record: 10 µM unless noted.
Take `O=C1/C(=C/c2ccc(O)c(O)c2)COc2ccc(-c3ccccc3)cc21`: the growth is -15.8% (active).

With `CC(C)=C[C@@H]1c2c(c3ccccc3n(C)c2=O)O[C@H]2c3c(c4ccccc4n(C)c3=O)OC(C)(C)[C@@H]12`, the growth was 20.4%.

Regarding `CC(C)[C@@H]1CC[C@]2(CO2)[C@@H]2C(=O)OCC(C(=O)O)=C[C@H]21`, the growth was -12.4% (active).

On to `CCCCCCCCCCCCCCCC[n+]1cccc(C#N)c1`, for which the growth is 30.4%.

For `CC(=O)NCCCS(=O)(=O)O`, the growth is 102%.

In the case of `CNC(=O)c1cc(Oc2ccc(NC(=O)c3[nH]c(SC)nc3-c3ccc(F)cc3)cc2)ccn1`, the growth is 78.6%.

Turning to `COC(=O)/C=C1/SC(=Nc2ccc(C(F)(F)F)cc2)N(CCc2c[nH]c3ccc(O)cc23)C1=O`, the growth is -33.1% (active).

`Cc1cc(N2CCCCC2)nc(NC2CCCC(Nc3ccnc4cc(Cl)ccc34)C2)n1` (stereo not given): the growth was -63.6% (active).

For `C#CC[C@@H]1C[C@]2(C)[C@H]3CC[C@@H]4[C@H]5C(C(=C)C)CC[C@]5(C(=O)NCCN(CCN)CCN)CC[C@@]4(C)[C@]3(C)CC[C@H]2C(C)(C)[C@H]1OC(C)=O` (stereo not given in full), the growth is 41.5%.

For `CCC(C)(c1ccc(O)c(C)c1)c1ccc(O)c(C)c1`, the growth is 128%.

`CCCCOc1ccc(/C(C)=N/Nc2cc(C)nc3ccc(Br)cc23)cc1`: the growth was 78.5%.

On to `CCc1n(Cc2ccc3ccccc3c2)c2ccccc2[n+]1Cc1ccc2ccccc2c1`, for which the growth is 14.3%.

Take `COc1cc2c3c(c1)nc(C)n3CCC2`: the growth was 99.7%.

As to `Cc1cc(=O)oc2cc(OC(=O)N3CCN(C)CC3)ccc12`, the growth was 106%.

As for `S=C(NCc1ccccc1)N1CCC(CCCC2CCN(C(=S)NCc3ccccc3)CC2)CC1`, the growth was 89.7%.

For `CSc1nc2sc3c(c2c(=O)n1-c1ccc(C(C)C)cc1)CCC(=O)C3`, the growth is 6.88% (active).

For `COc1cc2c(cc1-c1c(C)noc1C)ncc1nc(-c3ccccn3)n([C@H](C)COC(F)F)c12`, the growth is 33.6%.

Consider `Cc1c(O)cc(-c2cnc(Nc3ccccc3)s2)c(O)c1C`, for which the growth is 101%.

In the case of `Nc1nc(Cl)nc2c1ncn2C1O[C@H](CO)[C@@H](O)[C@@H]1F` (stereo not given in full), the growth is -34.8% (active).

With `C=C1C(=O)O[C@H]2[C@H]1CC/C(COC(=O)NCc1c[nH]c3ccc(Cl)cc13)=C\CC[C@@]1(C)O[C@@H]21`, the growth is -32.9% (active).

In the case of `COc1ccc2c(c1)-c1c(c3cc(OC)ccc3n(CCN(C)C)c1=O)C2=O`, the growth is 18%.

Consider `N#Cc1nc2c(S(=O)(=O)c3ccc(Cl)cc3)c(N)n(Nc3cccc(Cl)c3)c2nc1C#N`, for which the growth was 40.1%.

`CCCCCOc1ccc(C(=O)/C(Br)=C/C(=O)O)cc1`: the growth is 69.3%.

Consider `COc1ccccc1Nc1nnc(COc2ccc(CNC(=O)CCCC/C=C/C(C)C)cc2OC)o1`, for which the growth was 81.1%.

On to `BrC1=C(Br)C(Br)(Br)C(Br)=C1Br`, for which the growth is 27.4%.

On to `COc1cccc(-c2nnc(N)o2)c1`, for which the growth is 74.9%.

`CCC[S@](=O)c1ccc2nc(NC(=O)OC)[nH]c2c1`: the growth is 77.1%.

For the compound `O=C1Nc2cc(-c3ccc(NC(=O)c4ccccc4)cc3)ccc2/C1=C/c1ccc[nH]1`, the growth is 99.2%.

`OC(COc1cccc2ccccc12)CN1CCN(c2ccccc2)CC1` (stereo not given): the growth was 90.9%.

Regarding `COc1ccc(-c2nn(-c3cccc(Cl)c3)cc2-c2cc(-c3cccs3)[nH]c(=S)n2)cc1`, the growth is 46.4%.

Turning to `O=C(Nc1ccc(F)cc1)Nc1ccccc1CNc1nc(Nc2ccc(OCCN3CCCC3)cc2)ncc1Cl`, the growth is -39.6% (active).

For the compound `N#Cc1ccc(C(=O)CSc2nccc(Nc3ccc(C(=O)O)cc3)n2)cc1`, the growth was 99.5%.

Turning to `CCN1CCN(c2nc3ccccc3c3c(=O)c4cc(F)ccc4sc23)CC1`, the growth is 104%.

Take `COc1ccc(N)c(N)c1`: the growth was 84.9%.

On to `CCCC1OC(c2ccc(C(C)C)cc2)OCC1CC` (stereo not given), for which the growth was 92.7%.

Regarding `CCOC(=O)c1cnn(-c2ccc(S(N)(=O)=O)cc2)c1N`, the growth was 92.9%.

As for `COc1ccc(-c2nn(-c3ccc(NC(=O)c4ccc(Cl)c(Cl)c4)cc3)cc2-c2ccncc2)cc1Cl`, the growth was 13.5%.

`C=CCN=C1NC(=O)/C(=C/c2cc(C(C)(C)C)c(O)c(C(C)(C)C)c2)S1`: the growth is 54.3%.

For `CC(C)(C)c1[nH]nc2c1C(c1cc3ccccc3[nH]c1=O)Nc1cc(C(=O)Nc3ccc(Cl)cc3)ccc1N2` (stereo not given), the growth is 55.9%.

Regarding `O=C(Cc1cccc2ccccc12)N/N=C/c1ccc2c(c1)CCC2`, the growth is 68.3%.
